Experimental data published in the supplement of paper PMC3545927.
The other results are listed elsewhere or left out. The hit rate among all sequences tested is not known here.

Molecular target: furin, P09958
Experiment: furin cleavage Z-score vs untreated control; higher = more cleavage, active = 3.5 or more, inactive = 1 or less, 8 variable residues between constant flanks
Outline: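 Sequencing of released DNA, tagged with adapters by PCR, gave read counts used as abundance. That DNA was freed when purified furin cut N-terminally bead-bound 8-mer peptides fused to a cDNA oligonucleotide, in 0.01 ml reactions at 1:10 enzyme:substrate in 50 mM HEPES pH 7.5 with CaCl2 and NaCl, lasting 7.5, 15 or 30 min. The cleavage Z-score was the lowess-adjusted log count versus furin-free reactions, scaled by median absolute deviation.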

furin, P09958, sequence (P09958 whole entry): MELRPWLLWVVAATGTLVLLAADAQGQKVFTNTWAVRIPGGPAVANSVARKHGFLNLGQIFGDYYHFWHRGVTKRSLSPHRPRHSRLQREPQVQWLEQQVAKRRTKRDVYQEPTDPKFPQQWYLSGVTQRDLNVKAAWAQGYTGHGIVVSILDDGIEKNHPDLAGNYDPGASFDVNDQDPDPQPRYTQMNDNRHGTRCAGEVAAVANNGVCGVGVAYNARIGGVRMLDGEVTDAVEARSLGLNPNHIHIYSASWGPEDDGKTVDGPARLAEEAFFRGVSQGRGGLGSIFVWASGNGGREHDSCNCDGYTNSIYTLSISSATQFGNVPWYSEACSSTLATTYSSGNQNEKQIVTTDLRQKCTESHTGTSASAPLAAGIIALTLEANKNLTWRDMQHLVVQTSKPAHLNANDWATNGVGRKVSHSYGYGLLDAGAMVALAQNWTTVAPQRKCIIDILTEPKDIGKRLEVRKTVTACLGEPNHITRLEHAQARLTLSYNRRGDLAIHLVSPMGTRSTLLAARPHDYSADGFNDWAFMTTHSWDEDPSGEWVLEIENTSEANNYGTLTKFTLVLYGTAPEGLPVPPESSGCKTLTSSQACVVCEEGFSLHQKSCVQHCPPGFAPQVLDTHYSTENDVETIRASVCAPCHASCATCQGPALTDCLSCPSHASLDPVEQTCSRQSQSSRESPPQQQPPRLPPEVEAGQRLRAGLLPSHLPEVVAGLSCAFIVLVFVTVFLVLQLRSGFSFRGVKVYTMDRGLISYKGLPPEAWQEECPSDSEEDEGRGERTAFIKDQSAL

Row | Sequence | furin cleavage Z-score (7.5 min) | furin cleavage Z-score (15 min) | furin cleavage Z-score (30 min)
1 | CAAGVGIYLLAGNASASA [HC1661] | -0.0484 (inactive) | -0.628 (inactive) | 0.389 (inactive)
2 | CARLHGLSAFAGNASASA [HC1603] | -0.521 (inactive) | -1.08 (inactive) | 0.0737 (inactive)
3 | CAFTPCSGSWAGNASASA [HC1827] | -0.899 (inactive) | -0.656 (inactive) | -0.511 (inactive)
4 | CACEMEECSQAGNASASA [HC1800] | -0.225 (inactive) | 0.44 (inactive) | -0.298 (inactive)
5 | CARLRKGCGAAGNASASA [FS-2157] | -0.162 (inactive) | 0.798 (inactive) | -0.0332 (inactive)
6 | CALEGRRKRAAGNASASA [FS-938] | 9.45 (active) | 10.2 (active) | 8.2 (active)
7 | CAAPRRLRRAAGNASASA [FS-7] | 6.44 (active) | 6.75 (active) | 5.94 (active)
8 | CAGKVLIDILAGNASASA [HC1083] | -0.625 (inactive) | -0.337 (inactive) | -0.826 (inactive)
9 | CAQKGRVRRAAGNASASA [FS-78] | 11.9 (active) | 10.5 (active) | 7.65 (active)
10 | CAGKVRLRRAAGNASASA [FS-655] | 8.27 (active) | 7.38 (active) | 7.81 (active)
11 | CARGVAKAVDAGNASASA [HC754] | -0.917 (inactive) | 0.591 (inactive) | 0.29 (inactive)
12 | CALWILQASLAGNASASA [HC610] | -0.000456 (inactive) | 2.88 | 1.52
13 | CADCNTCVTQAGNASASA [HC887] | 0.505 (inactive) | -0.795 (inactive) | -0.033 (inactive)
14 | CAEVPCHCPSAGNASASA [HC2380] | -0.21 (inactive) | 0.0658 (inactive) | -0.42 (inactive)
15 | CASTPCSAHRAGNASASA [HC2573] | 0.385 (inactive) | 0.166 (inactive) | 1.63
16 | CAWLKRRKRAAGNASASA [FS-1181] | 11.7 (active) | 10.8 (active) | 7.39 (active)
17 | CALEGRVRRAAGNASASA [FS-268] | 10.4 (active) | 10.8 (active) | 9.36 (active)
18 | CAGMGRVRRAAGNASASA [FS-27] | 11.2 (active) | 10.9 (active) | 10 (active)
19 | CAVLKEVKAAAGNASASA [HC1404] | -0.975 (inactive) | 0.455 (inactive) | -0.678 (inactive)
20 | CAYLNRYKRAAGNASASA [FS-635] | 8.98 (active) | 9.12 (active) | 5.24 (active)
21 | CATIASPKGPAGNASASA [HC705] | -0.242 (inactive) | -0.653 (inactive) | -1.2 (inactive)
22 | CACGKYLFNWAGNASASA [HC1631] | -0.792 (inactive) | -0.758 (inactive) | -0.511 (inactive)
23 | CAPVENLETTAGNASASA [HC759] | 0.416 (inactive) | 0.844 (inactive) | 0.545 (inactive)

Row | Sequence | furin cleavage Z-score (7.5 min) | furin cleavage Z-score (15 min) | furin cleavage Z-score (30 min)
24 | CAYDVVCCSMAGNASASA [HC2109] | 0.403 (inactive) | -1.03 (inactive) | -0.733 (inactive)
25 | CAPEGRTWAQAGNASASA [HC196] | 0.395 (inactive) | -0.56 (inactive) | -1.92 (inactive)
26 | CAPEGRRKRTAGNASASA [FS-1042] | 7.2 (active) | 9.98 (active) | 7.54 (active)
27 | CAVDAETHVTAGNASASA [HC351] | -2.06 (inactive) | -2.12 (inactive) | -1.23 (inactive)
28 | CARRKREVQMAGNASASA [FS-2779] | 6.69 (active) | 7.05 (active) | 7 (active)
29 | CALSKRSLRDAGNASASA [FS-1373] | 4 (active) | 8.19 (active) | 6.86 (active)
30 | CARRKREKTQAGNASASA [FS-3165] | 5.81 (active) | 8.48 (active) | 5.8 (active)
31 | CARRVRSYGQAGNASASA [FS-2084] | 2.55 | 4.27 (active) | 5.55 (active)
32 | CARRKRLPEMAGNASASA [FS-1778] | 0.399 (inactive) | 0.463 (inactive) | -1.64 (inactive)
33 | CAVSKGWRLLAGNASASA [HC670] | 0.0516 (inactive) | -0.975 (inactive) | -0.799 (inactive)
34 | CAWGENDTDVAGNASASA [HC425] | -1.56 (inactive) | -0.446 (inactive) | -2.12 (inactive)
35 | CALDGVRLHRAGNASASA [HC1223] | -1.06 (inactive) | 0.461 (inactive) | -0.00108 (inactive)
36 | CALVVTSTWVAGNASASA [HC2145] | -0.711 (inactive) | -0.969 (inactive) | -0.561 (inactive)
37 | CAEVWTSTWVAGNASASA [HC2188] | 0.933 (inactive) | 0.313 (inactive) | 0.822 (inactive)
38 | CATEPCSGSWAGNASASA [HC1852] | -0.934 (inactive) | -0.739 (inactive) | -1.88 (inactive)
39 | CARRKRSPTQAGNASASA [FS-2069] | 11.3 (active) | 13.3 (active) | 8.55 (active)
40 | CALRKRDVSVAGNASASA [FS-1676] | 4.02 (active) | 6.7 (active) | 7 (active)
41 | CARRKRSIEEAGNASASA [FS-2230] | 9.81 (active) | 9.11 (active) | 9.55 (active)
42 | CALKKRIKSVAGNASASA [FS-2123] | -0.488 (inactive) | -0.595 (inactive) | 0.647 (inactive)
43 | CALSKRLGRSAGNASASA [FS-1644] | 9.63 (active) | 10.3 (active) | 7.46 (active)
44 | CARPVRDDSVAGNASASA [FS-3029] | 0.58 (inactive) | -0.207 (inactive) | -0.229 (inactive)
45 | CAEVPCHRLSAGNASASA [HC2385] | 0.65 (inactive) | 0.937 (inactive) | 2.67
